This is part of a sample that, as a whole, favours compounds with a hit. Of some 83,000 tested, about 20% had one in any assay.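 The test compound was applied at a single concentration to cells in 96-well plates for 48 hours, and percent growth was recorded.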 Values without a mark were called inactive. Active and inactive are the calls of the source. The calls were made as follows: active = growth percent below 10; inactive = the rest.

Among the test systems are T-47D breast; BT-549 breast; MDA-MB-435 melanoma; SW-620 colon; MCF7 breast; HCT-116 colon; HCC-2998 colon; KM12 colon.
Holding throughout (assay): NCI-60 one-dose screen, 48 h (100 = growth as untreated, 0 = no growth, -100 = all killed)
Holding throughout (conditions): 10 µM unless noted

In the case of `CCC(=O)c1ccc(Cl)s1`, the growth was 105% in the test with T-47D breast; 90.5% with BT-549 breast; 114% in the test on MDA-MB-435 melanoma; 104% in the test with SW-620 colon; 97.8% with MCF7 breast; 101% in the test on HCT-116 colon. Besides, the growth is 102% in the test with HCC-2998 colon and 107% in the test with KM12 colon.
As to `N#Cc1c(-c2ccc(Cl)cc2)nc(NN=Cc2ccco2)nc1N1CCOCC1`, the growth in the test with T-47D breast was 23.2%; with BT-549 breast it was 58.5%; in the test on MDA-MB-435 melanoma it was 79.4%; with SW-620 colon, 82.2%; in the test on MCF7 breast, 26.2%; in the test with HCT-116 colon, 76.2%. Further, the results for the growth with HCC-2998 colon and with KM12 colon were 74.8% and 95%, respectively.
`COc1ccc(Nc2c3c4c(cccc4[nH]c2=O)C(=O)c2ccccc2-3)cc1`: the growth in the test on T-47D breast was 75.6%; with BT-549 breast, 6.53% (active); in the test with MDA-MB-435 melanoma, -52.4% (active); in the test with SW-620 colon, 19%; in the test on MCF7 breast, 0.568% (active); with HCT-116 colon, 4.08% (active). Also, the growth was -5.28% (active) in the test on HCC-2998 colon and -36.2% (active) with KM12 colon.
With `Cc1cc2c3ccccc3ccc2[n+]2ccccc12`, the growth with T-47D breast was 4.64% (active); with BT-549 breast it was -2.46% (active); in the test on MDA-MB-435 melanoma it was 76.5%; with SW-620 colon, 33%; in the test with MCF7 breast, 27.2%; in the test on HCT-116 colon it was 43.5%. In addition, the figures for the growth in the test with HCC-2998 colon and in the test with KM12 colon were 47% and 25.9%, respectively.
Consider `Cc1cn2c(/C=C3/C(=O)Nc4c3ccc3ccccc43)c(C(F)(F)F)nc2s1`, for which the growth with T-47D breast was 28.1%; in the test with BT-549 breast, 37.2%; in the test with MDA-MB-435 melanoma, -47.2% (active); in the test with SW-620 colon it was 18.2%; in the test with MCF7 breast, 15.4%; in the test on HCT-116 colon, 30.6%. Further, the growth is 46.6% in the test with HCC-2998 colon and 15.3% with KM12 colon.
With `Cc1nc2ccccc2n1C(=O)C[C@@H]1NC(=S)NC1=O`, the growth is 96.7% in the test on T-47D breast; 95.5% with BT-549 breast; 97.8% in the test with MDA-MB-435 melanoma; 99.4% in the test on SW-620 colon; 93.9% in the test with MCF7 breast; 92.5% in the test on HCT-116 colon. The growth with HCC-2998 colon and with KM12 colon was 102% in each case.
`CCn1c(Cc2ccccc2Nc2c(Cl)cccc2Cl)nnc1SCC(=O)NN1C(=O)/C(=C/c2cc(OC)c(O)c(OC)c2)SC1=S`: the growth with T-47D breast was 24.4%; with BT-549 breast, 50%; in the test with MDA-MB-435 melanoma, -46.5% (active); in the test with SW-620 colon, 21.2%; with MCF7 breast, 16.9%; in the test on HCT-116 colon, 11.5%. In addition, the figures for the growth with HCC-2998 colon and with KM12 colon were 56.9% and 18%, respectively.
As to `O=C(N=Nc1c(O)[nH]c2ccccc12)c1cc(-c2ccccc2)on1`, the growth in the test on T-47D breast was 97.6%; in the test with BT-549 breast it was 109%; in the test with MDA-MB-435 melanoma, 110%; in the test with SW-620 colon it was 97.8%; in the test with MCF7 breast it was 87.9%; in the test on HCT-116 colon, 99.7%. The growth with HCC-2998 colon is 111%; in the test on KM12 colon, 101%.
With `C=C1c2nc3ccccc3n2C=C(c2ccc(Cl)cc2)N1Cc1ccc(OC)cc1`, the growth in the test with T-47D breast was 48%; in the test on BT-549 breast, 97.8%; in the test with MDA-MB-435 melanoma it was 97.9%; in the test with SW-620 colon, 92.7%; in the test with MCF7 breast, 54%; in the test on HCT-116 colon it was 63.5%. In addition, the figures for the growth in the test on HCC-2998 colon and with KM12 colon were 80.4% and 95.4%, respectively.
For `C#CCOc1ccc2ncnc(Nc3cccc(CNC(=O)C=C)c3)c2c1`, the growth in the test with T-47D breast is 87.9% [8.25 µM]; in the test with BT-549 breast it was 96.4% [8.25 µM]; in the test with MDA-MB-435 melanoma, 97.1% [8.25 µM]; in the test on SW-620 colon it was 107% [8.25 µM]; in the test with MCF7 breast, 87% [8.25 µM]; in the test on HCT-116 colon, 104% [8.25 µM]. The growth in the test with HCC-2998 colon is 106% [8.25 µM]; with KM12 colon it was 109% [8.25 µM].
In the case of `O=C(/C=C/c1cccc(Cl)c1)c1ccc(O)c(CN2CCN(c3cc4c(cc3F)c(=O)c(C(=O)O)cn4C3CC3)CC2)c1`, the growth in the test with T-47D breast was 44.9%; in the test on BT-549 breast it was 34%; in the test on MDA-MB-435 melanoma it was 44.7%; in the test with SW-620 colon it was 21.4%; with MCF7 breast, 28.3%; in the test with HCT-116 colon, 6.6% (active). Moreover, the values for the growth with HCC-2998 colon and with KM12 colon were 61.3% and 51.2%, respectively.
Turning to `CCN1CCN(c2nc(NCCNc3ccnc4cc(Cl)ccc34)c3ccccc3n2)CC1`, the growth with T-47D breast is -10.8% (active); in the test on BT-549 breast it was 51.8%; in the test with MDA-MB-435 melanoma it was -66.2% (active); with SW-620 colon, 1.44% (active); in the test with MCF7 breast, 18.6%; in the test with HCT-116 colon, 1.44% (active). Further, the growth in the test on HCC-2998 colon is 35.8%; with KM12 colon it was 7.58% (active).
`CC(C)(O)c1cn(CCCCN2C(=O)C(=O)c3ccccc32)nn1`: the growth was 99.5% in the test on T-47D breast; 110% in the test on BT-549 breast; 101% in the test with MDA-MB-435 melanoma; 99.6% in the test with SW-620 colon; 93.9% in the test on MCF7 breast; 101% in the test with HCT-116 colon. The growth is 103% in the test on HCC-2998 colon and 101% in the test on KM12 colon.
`O=C(N/N=C/c1c[nH]c2ccccc12)c1cc(-c2ccccc2)on1`: the growth with T-47D breast was 77.2%; in the test on BT-549 breast, 90.3%; in the test with MDA-MB-435 melanoma it was 94.8%; with SW-620 colon, 102%; in the test with MCF7 breast, 79.1%; with HCT-116 colon, 90.6%. Moreover, the growth in the test on HCC-2998 colon is 92.9%; in the test with KM12 colon, 92.3%.
Turning to `CCCCn1c(-c2ccc(C(=O)O/N=C(\N)c3ccc4c(c3)OCO4)cc2)nc(-c2ccccc2)c1-c1ccccc1`, the growth in the test with T-47D breast was 0.0231% (active); in the test with BT-549 breast, 54.5%; in the test on MDA-MB-435 melanoma it was 46.1%; in the test with SW-620 colon, 60.3%; in the test with MCF7 breast, 48.1%; with HCT-116 colon, 4.35% (active). Also, the growth in the test with HCC-2998 colon is 61.5%; in the test on KM12 colon, 36.8%.

(Values after PubChem BioAssay (NCI).)
